Some test systems named below: NCI-H23 lung; NCI-H226 lung; NCI-H322M lung; HOP-62 NSCLC; NCI-H460 lung; NCI-H522 lung; A549/ATCC NSCLC; 786-0 renal; COLO 205 colon; DU-145 prostate; K-562 leukemia; MDA-MB-231 breast; RXF 393 renal; SF-268 CNS; SF-295 CNS; SF-539 CNS; UACC-257 melanoma; M14 melanoma; HCT-15 colon; MALME-3M melanoma.
Common to all, as to test: NCI-60 one-dose screen, 48 h (100 = growth as untreated, 0 = no growth, -100 = all killed)
Common to all, as to conditions: 10 µM unless noted

Compounds without any hit were thinned out: in the full panel of roughly 83,000, 20% have a hit.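 The test compound was applied at a single concentration to cells in 96-well plates for 48 hours, and percent growth was recorded.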 Values without a mark were called inactive. The source made the active and inactive calls. How the source made its calls: active means growth percent below 10; inactive means the rest.

Consider `Oc1ccccc1C=Nc1ccccc1N=Cc1ccccc1O.[Cu+2]`, for which the growth was 33.1% in the assay with NCI-H23 lung; 71.1% with NCI-H226 lung; 51.1% in the assay on NCI-H322M lung; 66% with HOP-62 NSCLC; 84.1% in the assay with NCI-H460 lung; 14.9% in the assay with NCI-H522 lung. In addition, the growth was 66% in the assay on A549/ATCC NSCLC; 90.9% in the assay with 786-0 renal; 83.7% with COLO 205 colon; 68.5% in the assay on DU-145 prostate; 36.7% in the assay on K-562 leukemia; 63.5% with MDA-MB-231 breast. In addition, the growth with RXF 393 renal was 104%; with SF-268 CNS, 75.2%; in the assay on SF-295 CNS it was 68.6%; in the assay on SF-539 CNS, 76%; in the assay with UACC-257 melanoma, 45.4%; with M14 melanoma, 65.2%. In addition, in the assay with HCT-15 colon, the growth is 56.5%.
As to `CC1=CC(=O)C(C(C)=Nc2ccccc2Cl)C(=O)O1` (configuration not stated), the growth is 142% in the assay on NCI-H23 lung; 104% in the assay with NCI-H226 lung; 121% in the assay on NCI-H322M lung; 109% in the assay on HOP-62 NSCLC; 109% with NCI-H460 lung; 121% with NCI-H522 lung. Further, the growth in the assay with A549/ATCC NSCLC is 116%; in the assay with 786-0 renal, 114%; in the assay on COLO 205 colon, 129%; in the assay on DU-145 prostate, 110%; with K-562 leukemia it was 105%; in the assay with MALME-3M melanoma it was 123%. Also, the growth was 105% with MDA-MB-231 breast; 101% in the assay on SF-268 CNS; 121% with SF-295 CNS; 101% in the assay with SF-539 CNS; -17.3% (active) with UACC-257 melanoma; 107% in the assay on M14 melanoma. Moreover, the growth in the assay on HCT-15 colon is 105%.
Turning to `C/C(=C\CCc1ccsc1)CC/C=C(\C)CCCN1CCN(CCO)CC1`, the growth with NCI-H23 lung is 62.2%; in the assay on NCI-H226 lung it was 67.7%; in the assay with NCI-H322M lung, 71.8%; in the assay with HOP-62 NSCLC it was 69.1%; with NCI-H460 lung, 14.6%; in the assay with NCI-H522 lung, 71.5%. Further, the growth was 44.8% in the assay on A549/ATCC NSCLC; 32.8% in the assay with 786-0 renal; -9.2% (active) in the assay on COLO 205 colon; 76.4% in the assay on DU-145 prostate; -27.4% (active) with K-562 leukemia; -14.4% (active) in the assay on MALME-3M melanoma. In addition, the growth was 27% in the assay on MDA-MB-231 breast; 71.7% with SF-268 CNS; 35.9% in the assay with SF-295 CNS; 57.8% with SF-539 CNS; 11.4% in the assay with UACC-257 melanoma; 14.2% with M14 melanoma. Besides, the growth in the assay with HCT-15 colon is -22.2% (active).
As to `CC/C=C\C=C/C(=O)N/C=C/CC1Cc2cccc(O)c2C(=O)O1` (configuration not stated), the growth with NCI-H23 lung is 77.1%; in the assay with NCI-H226 lung, 110%; with NCI-H322M lung, 119%; with HOP-62 NSCLC it was 65.5%; with NCI-H460 lung it was 130%; in the assay on NCI-H522 lung, 55.2%. Further, the growth is 84.8% in the assay on A549/ATCC NSCLC; 81.5% with 786-0 renal; 94.2% in the assay with COLO 205 colon; 76.4% in the assay on DU-145 prostate; 25.9% in the assay with K-562 leukemia; 98.8% with MALME-3M melanoma. For the same molecule, the growth was 64.3% in the assay with MDA-MB-231 breast; 119% with SF-268 CNS; 262% in the assay with SF-295 CNS; 38.3% with SF-539 CNS; 86.7% in the assay with UACC-257 melanoma; 44.2% in the assay on M14 melanoma. The growth with HCT-15 colon is 80.3%.
For `CCc1ccc(CCN2C(=O)c3ccccc3C2=O)nc1`, the growth is 112% in the assay with NCI-H23 lung; 100% in the assay on NCI-H226 lung; 108% with NCI-H322M lung; 102% in the assay with HOP-62 NSCLC; 103% in the assay on NCI-H460 lung; 118% with NCI-H522 lung. Besides, the growth in the assay with A549/ATCC NSCLC was 106%; with 786-0 renal, 106%; in the assay with COLO 205 colon, 118%; in the assay on DU-145 prostate, 118%; in the assay on K-562 leukemia, 95.8%; in the assay with MALME-3M melanoma, 102%. Besides, the growth in the assay on MDA-MB-231 breast is 98.5%; with SF-268 CNS, 103%; with SF-295 CNS, 104%; in the assay on SF-539 CNS, 91.6%; in the assay on UACC-257 melanoma, 95.6%; in the assay with M14 melanoma it was 110%. For the same molecule, the growth in the assay with HCT-15 colon was 113%.
For the molecule `CSc1ncc2ncn(C3OC(CO)C(O)C3O)c2n1` (configuration not stated), the growth in the assay with NCI-H23 lung is 137%; with NCI-H226 lung, 102%; in the assay on NCI-H322M lung, 124%; in the assay on HOP-62 NSCLC, 119%; with NCI-H460 lung, 120%; in the assay with NCI-H522 lung it was 119%. The growth in the assay with A549/ATCC NSCLC was 108%; in the assay on 786-0 renal it was 110%; with COLO 205 colon, 142%; in the assay with DU-145 prostate it was 115%; with K-562 leukemia it was 104%; in the assay with MALME-3M melanoma, 126%. Also, the growth is 108% in the assay on MDA-MB-231 breast; 103% in the assay on SF-268 CNS; 107% with SF-295 CNS; 114% with SF-539 CNS; 126% with UACC-257 melanoma; 107% in the assay with M14 melanoma. The growth in the assay with HCT-15 colon is 114%.
For `COc1ccc(/C=N\Nc2ccc([N+](=O)[O-])cn2)cc1OC`, the growth is 88.4% with NCI-H23 lung; 34.7% in the assay on NCI-H226 lung; 10.8% with NCI-H322M lung; 25.4% in the assay with HOP-62 NSCLC; 1.43% (active) in the assay on NCI-H460 lung; 47.9% with NCI-H522 lung. For the same molecule, the growth is 30.3% in the assay on A549/ATCC NSCLC; 10.2% in the assay on 786-0 renal; 67.5% with COLO 205 colon; 73.7% in the assay on DU-145 prostate; 93.7% with K-562 leukemia; -0.447% (active) with MDA-MB-231 breast. The growth with RXF 393 renal is 51.6%; in the assay on SF-268 CNS, 73.3%; in the assay on SF-295 CNS, 35.4%; with SF-539 CNS, 32.1%; in the assay with UACC-257 melanoma, 67.6%; in the assay on M14 melanoma it was 110%. Further, the growth with HCT-15 colon is 95.8%.
In the case of `CCCOc1ccc2c(c1)CC[C@@H]1[C@@H]2CC[C@@]2(C)[C@H]1CC[C@]2(C)O`, the growth is 93.2% in the assay on NCI-H23 lung; 92.3% in the assay on NCI-H226 lung; 71.4% in the assay with NCI-H322M lung; 89.7% with HOP-62 NSCLC; 35.8% in the assay with NCI-H460 lung; 76.4% in the assay on NCI-H522 lung. For the same molecule, the growth was 63.7% with A549/ATCC NSCLC; 90.3% with 786-0 renal; 28.2% with COLO 205 colon; 91.6% in the assay with DU-145 prostate; 1.46% (active) in the assay with K-562 leukemia; 51.1% in the assay with MDA-MB-231 breast. Further, the growth was 83.7% in the assay on RXF 393 renal; 81.5% in the assay on SF-268 CNS; 58.7% in the assay with SF-295 CNS; 67.5% in the assay on SF-539 CNS; 73.8% in the assay on UACC-257 melanoma; 79.5% in the assay with M14 melanoma. Moreover, the growth with HCT-15 colon is 56.7%.

These data come from PubChem BioAssay (NCI).
